Source: PubChem BioAssay (Tox21)
Records with an inconclusive call do not appear. A call without a number means that no potency is given here. The source made the active and inactive calls. Calls follow the shape of the dose curve; as a rule, active = well fitted curve in the direction sought with a large enough effect in the repeat runs; inconclusive = weak or mixed curves; inactive = no such curve, though single readings can be large; an effect the other way counts as inactive or inconclusive.

What was measured:
[1] = A CellTox Green Cytotoxicity Assay to monitor cytotoxicity in HepG2 cells - 0 hour (AID 1224882); conditions: CellTox Green fluorescence; series mostly up to 76.8 µM; also: nearly all actives have a fitted effect of over 35% in size
How it was run: (§1)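 Continuous culture of HepG2 cells with a membrane-impermeant DNA dye; rising fluorescence marks dead cells. Compound exposure lasted up to 40 h at 37 C, with reads every 8 h from 0 h.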

[2] = A CellTox Green Cytotoxicity Assay to monitor cytotoxicity in HepG2 cells - 32 hour (AID 1224883); conditions: CellTox Green fluorescence; series mostly up to 76.8 µM; also: nearly all actives have a fitted effect of over 50% in size; also: potency is read from the fitted curve at half-maximal effect
How it was run: as §1

[3] = A CellTox Green Cytotoxicity Assay to monitor cytotoxicity in HEK293 cells - 8 hour (AID 1224884); conditions: CellTox Green fluorescence; series mostly up to 76.8 µM; also: nearly all actives have a fitted effect of over 35% in size; also: potency is read from the fitted curve at half-maximal effect
How it was run: (§2)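 Each value comes from one timepoint of a single continuous run in which HEK293 cells with CellTox Green were exposed to compound for up to 40 h at 37 C, dye fluorescence rising with cell death.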

[4] = qHTS RealTime-Glo MT Cell Viability Assay in HEK293 cells - 24 hour (AID 1224886); conditions: RealTime-Glo luminescence; series mostly up to 76.8 µM; also: nearly all actives have a fitted effect of over 50% in size; also: potency is read from the fitted curve at half-maximal effect
How it was run: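 HEK293 cells were seeded at 600 cells/well together with NanoLuc luciferase and cell-permeant prosubstrate, preincubated 5 h at 37 C/5% CO2, then given compound in DMSO by pintool. Luminescence from viable-cell prosubstrate reduction was read repeatedly over 40 h.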

[5] = qHTS RealTime-Glo MT Cell Viability Assay in HEK293 cells - 8 hour (AID 1224887); conditions: RealTime-Glo luminescence; series mostly up to 76.8 µM; also: nearly all actives have a fitted effect of over 50% in size; also: potency is read from the fitted curve at half-maximal effect
How it was run: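 qHTS format; HEK293 cells with NanoLuc/prosubstrate reagent, 37 C/5% CO2 for 5 h pre-dosing; compounds 23 nL in DMSO; luminescence at each time point reflects viable cells.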

[6] = A CellTox Green Cytotoxicity Assay to monitor cytotoxicity in HEK293 cells - 16 hour (AID 1224888); conditions: CellTox Green fluorescence; series mostly up to 76.8 µM; also: nearly all actives have a fitted effect of over 35% in size; also: potency is read from the fitted curve at half-maximal effect
How it was run: as §2

[7] = A CellTox Green Cytotoxicity Assay to monitor cytotoxicity in HepG2 cells - 8 hour (AID 1224890); conditions: CellTox Green fluorescence; series mostly up to 76.8 µM; also: nearly all actives have a fitted effect of over 45% in size
How it was run: as §1

[8] = qHTS RealTime-Glo MT Cell Viability Assay in HepG2 cells - 0 hour (AID 1224889); conditions: RealTime-Glo luminescence; series mostly up to 76.8 µM; also: nearly all actives have a fitted effect of over 50% in size
How it was run: (§3)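 HepG2 cells were seeded at 600 cells/well together with NanoLuc luciferase and a cell-permeant prosubstrate, preincubated 5 h at 37 C/5% CO2, then pin-dosed with compounds in DMSO. Nonlytic luminescence from viable cells was read at each time point.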

[9] = qHTS RealTime-Glo MT Cell Viability Assay in HepG2 cells - 16 hour (AID 1224885); conditions: RealTime-Glo luminescence; series mostly up to 76.8 µM; also: nearly all actives have a fitted effect of over 50% in size
How it was run: as §3

| SMILES | Potency [1] | Potency [2] | Potency [3] | Potency [4] | Potency [5] | Potency [6] | Potency [7] | Potency [8] | Potency [9] |
| --- | --- | --- | --- | --- | --- | --- | --- | --- | --- |
| O=C(/C=C/c1ccc(O)c(O)c1)O[C@@H](C(=O)O)[C@@H](OC(=O)/C=C/c1ccc(O)c(O)c1)C(=O)O | inactive | inactive | inactive | inactive | inactive | inactive | inactive | – | – |
| COc1ccc2cc1Oc1ccc(cc1)C[C@H]1c3c(cc4c(c3Oc3cc5c(cc3OC)CCN(C)[C@@H]5C2)OCO4)CCN1C | inactive | 23.9 µM (active) | inactive | – | – | – | inactive | inactive | – |
| S=C([S-])NCCNC(=S)[S-].S=C([S-])NCCNC(=S)[S-].[Mn+2].[Zn+2] | inactive | inactive | inactive | – | – | inactive | inactive | inactive | – |
| CCCCCCCCCCCCOCCOCCOCCOCCOCCOCCOCCOCCOCCO | inactive | 23.9 µM (active) | 16.9 µM (active) | 5.35 µM (active) | 10.7 µM (active) | 12 µM (active) | – | inactive | – |
| CCCc1ccc(OCC(=O)N2CCN(C(=O)COc3ccc(CCC)cc3OC)CC2)c(OC)c1 | inactive | 23.9 µM (active) | – | 9.52 µM (active) | – | inactive | inactive | inactive | – |
| C/C=C/C=C/COC(=O)C(C)C | inactive | 38.9 µM (active) | inactive | – | – | inactive | inactive | inactive | inactive |
| OCCN1CCN(CCCN2c3ccccc3Sc3ccc(C(F)(F)F)cc32)CC1 | inactive | 26.8 µM (active) | inactive | 23.9 µM (active) | – | 26.8 µM (active) | – | inactive | – |
| Cc1ccc(C(=O)O)cc1 | inactive | – | inactive | inactive | inactive | inactive | inactive | inactive | – |
| CCCC[P+](C)(CCCC)CCCC | inactive | inactive | inactive | – | inactive | inactive | inactive | inactive | inactive |
